The results in this text go back to PubChem BioAssay (NCATS).

Structures are written as SMILES. Results filed as inconclusive are left out. Entries that show only a call come without a potency. The source made the active and inactive calls. Calls come from the whole dose curve; as a rule, active = well fitted inhibition curve with a large enough effect; inconclusive = small, poorly fitted or top-dose-only effect; inactive = flat fitted curve, though single readings scatter.
Potency is the fitted concentration of half-maximal effect.

One test concerns CP297. In words: qHTS profiling for inhibitors of Plasmodium falciparum proliferation (AID 504749). Note: nearly all actives have a fitted effect of over 60% in size. The settings on record: P. falciparum in erythrocytes, SYBR Green DNA, 72 h; series mostly up to 28.7 µM. Put shortly:
(§1)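 P. falciparum-infected erythrocytes (0.3% parasitemia, 2.5% hematocrit) incubated with compound 72 h at 37 C, 5% CO2. Parasite DNA detected by SYBR Green after lysis, overnight at room temperature; normalised to 0.29 uM artemisinin and DMSO.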
For orientation: Quantitative high-throughput screening tests each substance at several concentrations.
For the compound `C=C(C)C1CC=C(C)CC1` (stereo not drawn), the Potency entry is “inactive”.

On to `F[Si-2](F)(F)(F)(F)F`, for which the Potency entry was “inactive”.

For `CC1=CC(=O)NS(=O)(=O)O1`, the Potency result is “inactive”.

Turning to `O=C(O)c1ccc(OCCn2ccnc2)cc1`, the Potency entry was “inactive”.

On to `CO`, for which the Potency entry was “inactive”.

`C[C@H](CCC(=O)O)[C@H]1CC[C@H]2[C@@H]3CC[C@@H]4C[C@H](O)CC[C@]4(C)[C@H]3C[C@H](O)[C@]12C`: the Potency result is “inactive”.

For `CC1=CC(=C(c2ccc(N)cc2)c2ccc(N)cc2)C=CC1=N`, the Potency was 4780 nM (active).

For `O=C(/C=C/c1cccc(F)c1)NC1CC1`, the Potency result was “inactive”.

As for `CC(CC=O)CCCC(C)(C)O` (stereo not drawn), the Potency entry was “inactive”.

On to `CC(C)O`, for which the Potency entry is “inactive”.

For the compound `CCCc1ccc(C(=O)O)cc1`, the Potency entry is “inactive”.

For the compound `O=C(O)Cc1cc(I)c(Oc2ccc(O)c(I)c2)c(I)c1`, the Potency entry is “inactive”.

`NCC[C@H](O)C(=O)N[C@@H]1C[C@H](N)[C@@H](O[C@H]2O[C@H](CN)CC[C@H]2N)[C@H](O)[C@H]1O[C@H]1O[C@H](CO)[C@@H](O)[C@H](N)[C@H]1O`: the Potency result was “inactive”.

Consider `NC(=O)[C@@H]1CCCN1C(=O)[C@H](Cc1cnc[nH]1)NC(=O)[C@@H]1CCC(=O)N1`, for which the Potency result was “inactive”.

On to `OC[C@H]1O[C@@](CO)(O[C@H]2O[C@H](CO)[C@@H](O)[C@H](O)[C@H]2O)[C@@H](O)[C@@H]1O`, for which the Potency result is “inactive”.

On to `Cc1c(Cl)cccc1Nc1ncccc1C(=O)O`, for which the Potency result was “inactive”.

Turning to `CC(/C=C/C=C(\C)C(=O)O[C@@H]1O[C@H](CO[C@@H]2O[C@H](CO)[C@@H](O)[C@H](O)[C@H]2O)[C@@H](O)[C@H](O)[C@H]1O)=C\C=C\C=C(C)\C=C\C=C(/C)C(=O)O[C@@H]1O[C@H](CO[C@@H]2O[C@H](CO)[C@@H](O)[C@H](O)[C@H]2O)[C@@H](O)[C@H](O)[C@H]1O`, the Potency entry was “inactive”.

On to `CC(C)[C@@H](N)C(=O)O`, for which the Potency result is “inactive”.

In the case of `O=C(NCCNCC(O)COc1ccc(O)cc1)N1CCOCC1` (stereo not drawn), the Potency entry was “inactive”.

For the compound `O=S(=O)(O)CC(S)CS` (stereo not drawn), the Potency entry is “inactive”.

In the case of `NCCN`, the Potency result was “inactive”.

As to `O=S(=O)(O)CCCS(=O)(=O)O`, the Potency result is “inactive”.

In the case of `O=C(Nc1ccc(O)cc1)c1ccccc1O`, the Potency result is “inactive”.

For `CCOC(=O)c1cc(-c2ccccc2)nc2ccc(C)cc12`, the Potency entry was “inactive”.

With `C=CC(C)(O)CC/C=C(\C)CCC=C(C)C` (stereo not drawn), the Potency entry was “inactive”.

On to `O=C(O)COc1ccccc1/C=N/NC(=O)c1ccncc1`, for which the Potency entry was “inactive”.

`OC[C@H]1O[C@@H]2O[C@H]3[C@H](O)[C@@H](O)[C@@H](O[C@H]4[C@H](O)[C@@H](O)[C@@H](O[C@H]5[C@H](O)[C@@H](O)[C@@H](O[C@H]6[C@H](O)[C@@H](O)[C@@H](O[C@H]7[C@H](O)[C@@H](O)[C@@H](O[C@H]1[C@H](O)[C@H]2O)O[C@@H]7CO)O[C@@H]6CO)O[C@@H]5CO)O[C@@H]4CO)O[C@@H]3CO`: the Potency entry was “inactive”.

On to `CN=C1C=CC(=C(c2ccc(N(C)C)cc2)c2ccc(N(C)C)cc2)C=C1`, for which the Potency was 1070 nM (active).

As for `CN(Cc1ccccc1)Cc1ccccc1`, the Potency entry was “inactive”.

Regarding `O=C1NCCN1c1ncc([N+](=O)[O-])s1`, the Potency entry was “inactive”.

With `CC(=O)Oc1cc(C(F)(F)F)ccc1C(=O)O`, the Potency entry is “inactive”.

On to `O=[N+]([O-])c1c(Cl)cccc1-c1c[nH]cc1Cl`, for which the Potency entry was “inactive”.

`CC(=O)Nc1c(I)c(C(=O)O)c(I)c(N(C)C(C)=O)c1I`: the Potency entry is “inactive”.

Regarding `O=C1N=C2SCCN2C(=O)C1Cc1ccc(Cl)cc1` (stereo not drawn), the Potency entry is “inactive”.

As to `O=C(O)Cc1nn(Cc2ccc(Br)cc2F)c(=O)c2ccccc12`, the Potency entry is “inactive”.

For the compound `CCC(C(=O)NC(N)=O)c1ccccc1` (stereo not drawn), the Potency result was “inactive”.

Consider `CC(CCc1ccc(O)cc1)NCC(O)c1ccc(O)cc1` (stereo not drawn), for which the Potency result is “inactive”.

For `CC/C=C\C/C=C\C/C=C\C/C=C\C/C=C\CCCC(=O)O`, the Potency entry was “inactive”.

For the compound `CC1(C)S[C@@H]2[C@H](NC(=O)C3(N)CCCCC3)C(=O)N2[C@H]1C(=O)O`, the Potency result is “inactive”.

The next test has as its system CP305. The test is described as above. The settings on record: P. falciparum in erythrocytes, SYBR Green DNA, 72 h; series mostly up to 28.7 µM. Put shortly: as §1
As for `C=C(C)C1CC=C(C)CC1` (stereo not drawn), the Potency entry was “inactive”.

For `F[Si-2](F)(F)(F)(F)F`, the Potency entry is “inactive”.

For `CC1=CC(=O)NS(=O)(=O)O1`, the Potency result was “inactive”.

Turning to `O=C(O)c1ccc(OCCn2ccnc2)cc1`, the Potency entry is “inactive”.

For the compound `CO`, the Potency result is “inactive”.

Take `C[C@H](CCC(=O)O)[C@H]1CC[C@H]2[C@@H]3CC[C@@H]4C[C@H](O)CC[C@]4(C)[C@H]3C[C@H](O)[C@]12C`: the Potency result is “inactive”.

With `CC1=CC(=C(c2ccc(N)cc2)c2ccc(N)cc2)C=CC1=N`, the Potency was 4260 nM (active).

Turning to `O=C(/C=C/c1cccc(F)c1)NC1CC1`, the Potency entry was “inactive”.

In the case of `CC(CC=O)CCCC(C)(C)O` (stereo not drawn), the Potency result was “inactive”.

In the case of `CC(C)O`, the Potency result was “inactive”.

Regarding `CCCc1ccc(C(=O)O)cc1`, the Potency entry was “inactive”.

Regarding `O=C(O)Cc1cc(I)c(Oc2ccc(O)c(I)c2)c(I)c1`, the Potency entry is “inactive”.

As to `NCC[C@H](O)C(=O)N[C@@H]1C[C@H](N)[C@@H](O[C@H]2O[C@H](CN)CC[C@H]2N)[C@H](O)[C@H]1O[C@H]1O[C@H](CO)[C@@H](O)[C@H](N)[C@H]1O`, the Potency entry was “inactive”.

With `NC(=O)[C@@H]1CCCN1C(=O)[C@H](Cc1cnc[nH]1)NC(=O)[C@@H]1CCC(=O)N1`, the Potency result is “inactive”.

With `OC[C@H]1O[C@@](CO)(O[C@H]2O[C@H](CO)[C@@H](O)[C@H](O)[C@H]2O)[C@@H](O)[C@@H]1O`, the Potency result was “inactive”.

Regarding `Cc1c(Cl)cccc1Nc1ncccc1C(=O)O`, the Potency result is “inactive”.

Take `CC(/C=C/C=C(\C)C(=O)O[C@@H]1O[C@H](CO[C@@H]2O[C@H](CO)[C@@H](O)[C@H](O)[C@H]2O)[C@@H](O)[C@H](O)[C@H]1O)=C\C=C\C=C(C)\C=C\C=C(/C)C(=O)O[C@@H]1O[C@H](CO[C@@H]2O[C@H](CO)[C@@H](O)[C@H](O)[C@H]2O)[C@@H](O)[C@H](O)[C@H]1O`: the Potency entry is “inactive”.

In the case of `CC(C)[C@@H](N)C(=O)O`, the Potency entry was “inactive”.

Turning to `O=C(NCCNCC(O)COc1ccc(O)cc1)N1CCOCC1` (stereo not drawn), the Potency entry is “inactive”.

On to `O=S(=O)(O)CC(S)CS` (stereo not drawn), for which the Potency result was “inactive”.

With `NCCN`, the Potency entry is “inactive”.

On to `O=S(=O)(O)CCCS(=O)(=O)O`, for which the Potency result is “inactive”.

Turning to `O=C(Nc1ccc(O)cc1)c1ccccc1O`, the Potency result was “inactive”.

Turning to `CCOC(=O)c1cc(-c2ccccc2)nc2ccc(C)cc12`, the Potency result was “inactive”.

In the case of `C=CC(C)(O)CC/C=C(\C)CCC=C(C)C` (stereo not drawn), the Potency result is “inactive”.

For the compound `O=C(O)COc1ccccc1/C=N/NC(=O)c1ccncc1`, the Potency entry is “inactive”.

In the case of `OC[C@H]1O[C@@H]2O[C@H]3[C@H](O)[C@@H](O)[C@@H](O[C@H]4[C@H](O)[C@@H](O)[C@@H](O[C@H]5[C@H](O)[C@@H](O)[C@@H](O[C@H]6[C@H](O)[C@@H](O)[C@@H](O[C@H]7[C@H](O)[C@@H](O)[C@@H](O[C@H]1[C@H](O)[C@H]2O)O[C@@H]7CO)O[C@@H]6CO)O[C@@H]5CO)O[C@@H]4CO)O[C@@H]3CO`, the Potency result was “inactive”.

Regarding `CN=C1C=CC(=C(c2ccc(N(C)C)cc2)c2ccc(N(C)C)cc2)C=C1`, the Potency is 953 nM (active).

Take `CN(Cc1ccccc1)Cc1ccccc1`: the Potency entry is “inactive”.

With `O=C1NCCN1c1ncc([N+](=O)[O-])s1`, the Potency result is “inactive”.

Turning to `CC(=O)Oc1cc(C(F)(F)F)ccc1C(=O)O`, the Potency entry is “inactive”.

As to `O=[N+]([O-])c1c(Cl)cccc1-c1c[nH]cc1Cl`, the Potency entry was “inactive”.

With `CC(=O)Nc1c(I)c(C(=O)O)c(I)c(N(C)C(C)=O)c1I`, the Potency result was “inactive”.

Regarding `O=C1N=C2SCCN2C(=O)C1Cc1ccc(Cl)cc1` (stereo not drawn), the Potency entry is “inactive”.

Consider `O=C(O)Cc1nn(Cc2ccc(Br)cc2F)c(=O)c2ccccc12`, for which the Potency result is “inactive”.

As for `CCC(C(=O)NC(N)=O)c1ccccc1` (stereo not drawn), the Potency result was “inactive”.

Turning to `CC(CCc1ccc(O)cc1)NCC(O)c1ccc(O)cc1` (stereo not drawn), the Potency entry was “inactive”.

As to `CC/C=C\C/C=C\C/C=C\C/C=C\C/C=C\CCCC(=O)O`, the Potency result is “inactive”.

As for `CC1(C)S[C@@H]2[C@H](NC(=O)C3(N)CCCCC3)C(=O)N2[C@H]1C(=O)O`, the Potency result was “inactive”.
